Measured values as given in the supplement of paper PMC8728848.
Shown is part of a subset that was picked to be rich in the strongest signals.

Legend:
Assay in all cases: glycan array binding signal (z-score within array); higher = stronger binding
Details in all cases: glycan notation: IUPAC condensed, linker removed
Fuc(a1-2)Gal(b1-3)GlcNAc = target: Fuc(a1-2)Gal(b1-3)GlcNAc
Method in brief: (§1)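 Glycan array data were curated from 3228 arrays in the Consortium for Functional Glycomics database and kept only where the protein sequence was available. Glycan names were converted to IUPAC-condensed notation, and columns mapping to the same glycan were averaged. The binding signal is a within-array Z-score, averaged across arrays of the same protein sequence at different concentrations or buffers and across linkers. Negative Z-scores can be read as non-binding.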

[1] = target: Fuc(a1-2)Gal(b1-4)GlcNAc(b1-2)Man(a1-3)[Fuc(a1-2)Gal(b1-4)GlcNAc(b1-2)Man(a1-6)]Man(b1-4)GlcNAc(b1-4)[Fuc(a1-6)]GlcNAc
Method in brief: as §1

[2] = target: Fuc(a1-2)Gal(b1-4)GlcNAc6S
Method in brief: as §1

[3] = target: Fuc(a1-2)Gal(b1-4)[Fuc(a1-3)]GlcNAc(b1-3)Gal(b1-4)[Fuc(a1-3)]GlcNAc(b1-3)Gal(b1-4)[Fuc(a1-3)]GlcNAc
Method in brief: as §1

[4] = target: Fuc(a1-2)[Gal(a1-3)]Gal(b1-4)GlcNAc(b1-2)Man(a1-3)[Fuc(a1-2)[Gal(a1-3)]Gal(b1-4)GlcNAc(b1-2)Man(a1-6)]Man(b1-4)GlcNAc(b1-4)[Fuc(a1-6)]GlcNAc
Method in brief: as §1

[5] = target: Fuc(a1-2)[GalNAc(a1-3)]Gal(b1-3)GlcNAc(b1-2)Man(a1-3)[Fuc(a1-2)[GalNAc(a1-3)]Gal(b1-3)GlcNAc(b1-2)Man(a1-6)]Man(b1-4)GlcNAc(b1-4)[Fuc(a1-6)]GlcNAc
Method in brief: as §1

[6] = target: Gal(a1-3)Gal(b1-3)GlcNAc(b1-3)GalNAc
Method in brief: as §1

[7] = target: Gal(b1-3)GlcNAc(a1-6)Gal(b1-4)GlcNAc
Method in brief: as §1

[8] = target: Gal(b1-3)GlcNAc(b1-2)[Gal(b1-3)GlcNAc(b1-6)]Man(a1-6)[Gal(b1-3)GlcNAc(b1-2)Man(a1-3)]Man(b1-4)GlcNAc(b1-4)GlcNAc
Method in brief: as §1

[9] = target: Gal(b1-3)GlcNAc(b1-3)Gal(b1-4)GlcNAc(b1-2)[Gal(b1-3)GlcNAc(b1-3)Gal(b1-4)GlcNAc(b1-6)]Man(a1-6)[Gal(b1-3)GlcNAc(b1-3)Gal(b1-4)GlcNAc(b1-2)Man(a1-3)]Man(b1-4)GlcNAc(b1-4)[Fuc(a1-6)]GlcNAc
Method in brief: as §1

[10] = target: Gal(b1-3)GlcNAc(b1-3)Gal(b1-4)GlcNAc(b1-3)Gal(b1-4)GlcNAc(b1-2)[Gal(b1-3)GlcNAc(b1-3)Gal(b1-4)GlcNAc(b1-3)Gal(b1-4)GlcNAc(b1-6)]Man(a1-6)[Gal(b1-3)GlcNAc(b1-3)Gal(b1-4)GlcNAc(b1-3)Gal(b1-4)GlcNAc(b1-2)Man(a1-3)]Man(b1-4)GlcNAc(b1-4)[Fuc(a1-6)]GlcNAc
Method in brief: as §1

[11] = target: Gal(b1-4)GalNAc(b1-3)[Fuc(a1-2)]Gal(b1-4)GlcNAc
Method in brief: as §1

[12] = target: Gal(b1-4)GlcNAc(b1-3)Gal(b1-4)GlcNAc(b1-2)Man(a1-3)[Gal(b1-4)GlcNAc(b1-3)Gal(b1-4)GlcNAc(b1-2)Man(a1-6)]Man(b1-4)GlcNAc(b1-4)GlcNAc
Method in brief: as §1

[13] = target: Gal(b1-4)GlcNAc(b1-3)Gal(b1-4)GlcNAc(b1-3)Gal(b1-4)GlcNAc(b1-3)Gal(b1-4)GlcNAc(b1-3)Gal(b1-4)GlcNAc(b1-3)Gal(b1-4)GlcNAc(b1-2)Man(a1-3)[Gal(b1-4)GlcNAc(b1-3)Gal(b1-4)GlcNAc(b1-3)Gal(b1-4)GlcNAc(b1-3)Gal(b1-4)GlcNAc(b1-3)Gal(b1-4)GlcNAc(b1-3)Gal(b1-4)GlcNAc(b1-2)Man(a1-6)]Man(b1-4)GlcNAc(b1-4)GlcNAc
Method in brief: as §1

[14] = target: Gal(b1-4)GlcNAc(b1-6)[Gal(b1-4)GlcNAc(b1-3)]GalNAc
Method in brief: as §1

Gal3S(b1-4)Glc = target: Gal3S(b1-4)Glc
Method in brief: as §1

Gal6S(b1-4)GlcNAc = target: Gal6S(b1-4)GlcNAc
Method in brief: as §1

[15] = target: GalNAc(b1-4)GlcNAc(b1-2)Man
Method in brief: as §1

GalNAc(b1-4)GlcNAc6S = target: GalNAc(b1-4)GlcNAc6S
Method in brief: as §1

GalNAc(b1-6)GalNAc = target: GalNAc(b1-6)GalNAc
Method in brief: as §1

[16] = target: GlcNAc(b1-2)Man(a1-3)[GlcNAc(b1-4)][GlcNAc(b1-2)Man(a1-6)]Man(b1-4)GlcNAc(b1-4)[Fuc(a1-6)]GlcNAc
Method in brief: as §1

[17] = target: GlcNAc(b1-2)[GlcNAc(b1-6)]Man(a1-6)[GlcNAc(b1-2)Man(a1-3)]Man(b1-4)GlcNAc(b1-4)GlcNAc
Method in brief: as §1

[18] = target: GlcNAc(b1-3)Gal(b1-4)GlcNAc(b1-3)Gal(b1-4)GlcNAc(b1-2)Man(a1-3)[GlcNAc(b1-3)Gal(b1-4)GlcNAc(b1-3)Gal(b1-4)GlcNAc(b1-2)Man(a1-6)]Man(b1-4)GlcNAc(b1-4)[Fuc(a1-6)]GlcNAc
Method in brief: as §1

B1: Pwp4 (Candida glabrata) (protein)
chain: MGSSHHHHHHSSGLVPRGSHMASVGNPITVSNVCSFPKNWHRTAGFRALTARLGIGIQSDSYKELLNYPGTFQLTTQQSSTTKPNFQISGLVGNIYGLTIVPSYLLVELTGYFVPPVSGEYTFSLEGSDDAAIIFIANPSTFKCGHVEDWPTAYDNDVTVTESIHATRTIYMIEGVAYPIRIAYYNGLSLGKLQASFTDPEGVKRVDWNGYIWRYDSCDTCSYV
In the case of B1, the “glycan array binding signal (z-score)” value (Fuc(a1-2)Gal(b1-3)GlcNAc) is reported as -0.913, the “glycan array binding signal (z-score)” value [1] is reported as 0.039 and the “glycan array binding signal (z-score)” value [2] is reported as -0.4. The “glycan array binding signal (z-score)” value [3] was 1.61, the “glycan array binding signal (z-score)” value [4] was -0.415 and the “glycan array binding signal (z-score)” value [5] was -0.763. For the same binder, the “glycan array binding signal (z-score)” value [6] was -0.55, the “glycan array binding signal (z-score)” value [7] was 2.97 and the “glycan array binding signal (z-score)” value [8] was -0.162. The “glycan array binding signal (z-score)” value [9] was 5.18, the “glycan array binding signal (z-score)” value [10] was 2.9 and the “glycan array binding signal (z-score)” value [11] was -0.019. The “glycan array binding signal (z-score)” value [12] was 0.09, the “glycan array binding signal (z-score)” value [13] was 3.83 and the “glycan array binding signal (z-score)” value [14] was 0.033. For the same binder, the “glycan array binding signal (z-score)” value (Gal3S(b1-4)Glc) was -0.366, the “glycan array binding signal (z-score)” value (Gal6S(b1-4)GlcNAc) was -0.68 and the “glycan array binding signal (z-score)” value [15] was -0.392. For the same binder, the “glycan array binding signal (z-score)” value (GalNAc(b1-4)GlcNAc6S) was -0.423, the “glycan array binding signal (z-score)” value (GalNAc(b1-6)GalNAc) was -0.402 and the “glycan array binding signal (z-score)” value [16] was -1. The “glycan array binding signal (z-score)” value [17] was 7.51 and the “glycan array binding signal (z-score)” value [18] was 1.26.
